From PubChem BioAssay (EPA / NIEHS) come the findings set out here.

A structure can be active in one record and inactive in another. Active and inactive are the calls of the source. How the source made its calls: active means hit-call score of the fitted dose curve at least 0.9, where 1 is the maximum; inactive means score below 0.9.

Read-out in this assay: Interleukin-8 (IL8), CXCL8 (gene 3576)
Kind of assay: BSK_LPS_IL8: BioMAP Diversity Plus: LPS Assay for Interleukin-8 (IL8) Biomarker Activity (AID 2283078). The conditions noted are these: primary human HUVEC with PBMC; actives raise or lower the signal. The method, boiled down:
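HUVEC + PBMC co-culture, LPS-activated; test chemicals dosed, IL-8 read by ELISA at 24 h. Bidirectional curve fit vs DMSO baseline (gain or loss of signal).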
As for `CCCCCCCCCCCCc1cccc(S(=O)(=O)O)c1`, the result was inactive.
What is called AC50 is the concentration at which the activity in the assay is half-maximal. In the case of `CC(C)N(C(=O)CCl)c1ccccc1`, the AC50 was 20 µM (active).
On to `CN(C)C(=S)S`, for which the result was inactive.
The same measure, in the same setting: under `Oc1c(Br)cc(Br)cc1Br` stands “inactive”; under `C[C@]12CC[C@@H](O)C[C@@H]1CC[C@@H]1[C@@H]2CC[C@]2(C)C(=O)CC[C@@H]12`, “inactive”.
On the same count and under the same terms, under `O=C(O)COc1cc(Cl)c(Cl)cc1Cl` stands “inactive”.
Same read-out and setting: under `Cc1ccc(OP(=O)(Oc2ccc(C)cc2C)Oc2ccc(C)cc2C)c(C)c1` stands “inactive”; under `C=CC(Cl)CCl` (centres undefined), “inactive”.
For the compound `[Cl][Sn]([c]1ccccc1)([c]1ccccc1)[c]1ccccc1`, the AC50 is 0.577 µM (active).
As to `COc1ccccc1N`, the result was inactive.
Still for that read-out and setting: under `Cc1cccc(OP(=O)(Oc2cccc(C)c2)Oc2cccc(C)c2)c1` stands “inactive”; under `N#Cc1cccnc1`, “inactive”.
Still for that read-out and setting: the entry for `OC(Cc1ccccc1Cl)(Cn1[nH]cnc1=S)C1(Cl)CC1` (centres undefined) is “inactive”.
Regarding `CC1(C)[C@H](C(=O)O[C@H](C#N)c2cccc(Oc3ccccc3)c2)[C@@H]1/C=C(\Cl)C(F)(F)F`, the AC50 was 0.0495 µM (active) and the result was inactive.
Take `CCCCCCCCCCCCN(C)C`: the result was inactive.
On the same count and under the same terms, the entry for `OCCCCO` is “inactive”; for `Nc1ccc(N)cc1` it is “inactive”.
On the same count and under the same terms, under `COCC(=O)N(c1c(C)cccc1C)[C@H](C)C(=O)OC` stands “inactive”.
The same measure, in the same setting: the entry for `CCOP(=S)(OCC)OP(=S)(OCC)OCC` is “inactive”.
For the compound `Clc1cccc(Cl)c1`, the result was inactive.
On the same count and under the same terms, the entry for `OC(Cc1ccccc1Cl)(Cn1cncn1)C1(Cl)CC1` (centres undefined) is “inactive”.
Regarding `Clc1cccc(Cl)c1Cl`, the outcome was inactive.
Same read-out and setting: the entry for `NC(=O)CCl` is “inactive”; for `O=C(N[C@H]1CN2CCC1CC2)c1ccc2c(c1)OCCO2` it is “inactive”.
As for `c1ccc(-c2cccc(-c3ccccc3)c2)cc1`, the AC50 was 29.9 µM (active).
Take `Cc1c([N+](=O)[O-])c(C)c([N+](=O)[O-])c(C(C)(C)C)c1[N+](=O)[O-]`: the result was inactive.
On the same count and under the same terms, the entry for `CCCCN(CCCC)C(=S)[S-].CCCCN(CCCC)C(=S)[S-].[Ni+2]` is “inactive”.
`O=C(CCl)NCO`: the concentration at half-maximal activity (AC50) is 0.0625 µM (active).
In the case of `Cc1cc(Cl)ccc1N`, the result was inactive.
With `Oc1cc(Cl)c(Cl)cc1Cl`, the concentration at half-maximal activity (AC50) was 32.3 µM (active).
For the compound `CCOC(=O)CCN(SN(C)C(=O)Oc1cccc2c1OC(C)(C)C2)C(C)C`, the result was inactive.
The same measure, in the same setting: under `CCCCOC(=O)COC(=O)c1ccccc1C(=O)OCCCC` stands “inactive”.
For `N#CCCC(Br)(C#N)CBr` (centres undefined), the AC50 was 26.7 µM (active).
